Experimental findings from PubChem BioAssay (NCATS) are described below.

Records with an inconclusive call do not appear. The source made the active and inactive calls. Unless noted, calls follow the shape of the dose curve; as a rule, active = well fitted curve in the direction sought with a large enough effect; inconclusive = small, poorly fitted or top-dose-only effect, or another doubt; inactive = no such curve, though single readings can be large; an effect the other way counts as inactive or inconclusive. Bounds are passed on as bounds.

In experiment [1] the target is Lysosomal acid glucosylceramidase (Homo sapiens) (UniProt P04062). In words: Glucocerebrosidase-p2 (AID 348; in the data active = potency below about 10 µM; also: potency is read from the fitted curve at half-maximal effect). Conditions: purified GBA, blue fluorogenic substrate, 40 min. The method, boiled down:
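Compounds titrated from 0.6 nM upwards against 0.2 nM enzyme in pH 5.9 citric acid/KH2PO4, taurocholate, tween-20; blue fluorogenic substrate 80 uM, 40 min room temperature, stopped and read Ex 365/Em 440 for AC50.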

In experiment [2] the target is Cytochrome P450 1A2 (Homo sapiens) (UniProt P05177). In words: p450-cyp1a2 (AID 410; calls by dose curve; also: potency is read from the fitted curve at half-maximal effect). Conditions: recombinant CYP1A2, luciferin-ME demethylation, luminescence; series mostly up to 57 µM. In outline:
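Human CYP1A2 (20nM) demethylated Luciferin-ME at its Km (100uM) in 100mM KPO4. After 10 min compound preincubation, NADPH regeneration ran the reaction 60 min at room temperature. Luciferin was read by luminescence, normalized to 57 uM furafylline.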

A short description of experiment [3]: NFAT Signaling Pathway (AID 444; active = well fitted curve in either direction with a large enough effect, not every such curve was filed as active;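 also: carbachol stimulus at about its EC50 of 1 µM final; % is scaled to controls: 0 for no effect and ±100 for the full control effect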). Conditions: Jurkat NFAT-bla M1, carbachol, beta-lactamase ratio, 5 h; at 7.69 µM (top of the series) unless noted. In outline:
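Read-out: CCF4 FRET ratio (460 nm/530 nm) after 1 h RT dye loading, used for %activity and AC50 from titration series. Cells: Jurkat NFAT-β-lactamase/M1 line, treated with compound plus 1 uM carbachol for 5 h, 37 °C.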

A short description of experiment [4]: Stat Signaling Pathway (AID 446; active = well fitted curve in either direction with a large enough effect, not every such curve was filed as active;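 also: ME-180 cervical cancer cells given 40 pM IL-6 alongside compound; SIE-controlled beta-lactamase reporter measured as 460/530 nm FRET emission ratio; % is scaled to controls: 0 for no effect and ±100 for the full control effect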). Conditions: ME-180 SIE beta-lactamase reporter, IL-6 stimulated, 5 h; at 7.69 µM (top of the series) unless noted. In outline: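 Reporter line: ME-180 cervical carcinoma, SIE-beta-lactamase. Treatment: compound with 40 pM IL-6, 5 hrs, 37 C, in low-serum OPTI-MEM with 10 mM HEPES pH 7.3. Detection: 460/530 nm fluorescence.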

Experiment [5] addresses Glucocorticoid receptor (Homo sapiens) (UniProt P04150). Put plainly: GR-GFP Redistribution (AID 450;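 active = compounds whose dose series gives a full or clear partial fitted curve of increased nuclear translocation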; also: potency is read from the fitted curve at half-maximal effect). Conditions: U2OS GR-GFP nuclear translocation, laser cytometry, 2 h.
Experiment [6] has the same target. In words: GR-EFC Redistribution (AID 451; calls by dose curve; also: potency is read from the fitted curve at half-maximal effect). Conditions: CHO-K1 GR-EFC translocation, beta-gal luminescence, 2 h. The method, boiled down: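 Translocation of GR-ED fusion to nuclear EA restores b-gal, read by luminescence after 1 h room-temperature detection. Engineered CHO-K1 biosensor cells, 1,000/well, exposed 2 h at 37 C to titrations up to 46 uM final.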
For experiment [7], the target named is Mitogen-activated protein kinase 10 (Mus musculus) (UniProt Q61831). In words: JNK3 AlphaScreen Assay (AID 530; active = well fitted curve in either direction with a large enough effect, not every such curve was filed as active;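 also: kinase came from lysate of stimulated human HepG2 cells; signal reports phosphorylation of biotinylated GST-cJun 1-79 at Ser73 with 10 µM ATP; % is scaled to controls: 0 for no effect and ±100 for the full control effect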). Conditions: JNK3 lysate, c-Jun phosphorylation; series mostly up to 57.1 µM. The method, boiled down:
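Room-temperature AlphaScreen kinase assay; pre-activated HepG2 lysate as JNK3 source, biotin-GST-cJun(1-79) substrate, 10 uM ATP, compound 15 min preincubation.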
Background: Alpha assays give light when donor and acceptor beads are brought close together.

Experiment [8] addresses 3',5'-cyclic-AMP phosphodiesterase 4B (Homo sapiens) (UniProt Q07343). In words: qHTS Assay for Inhibitors of PDE-IV (AID 607; active = well fitted activation curve with a large enough effect in the main read-out, with a control signal flat, not every such curve was filed as active; also: % of control where 0% means no effect). Conditions: HEK293 ACTOne CNG channel cells, membrane potential fluorescence; series mostly up to 22.9 µM. The method, boiled down: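 Cell-based read-out of cAMP via a modified cyclic nucleotide-gated channel and membrane potential dye (535/590 nm) in HEK293 cells expressing PDE4 endogenously. Compounds tested up to 22.9 uM final; 100 uM RO 20-1724 reference.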
In general terms: In qHTS, concentration-response curves come from the screen itself.

The target in experiment [9] is Cytochrome P450 3A4 (Homo sapiens) (UniProt P08684). Put plainly: qHTS Assay for Activators of Cytochrome P450 3A4 (AID 885). Also: nearly all actives have a fitted effect of over 65% in size. Conditions: recombinant CYP3A4, Luciferin-PPXE luminescence, 60 min; series mostly up to 57.1 µM. In outline:
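Signal was normalized against complete inhibition by 57 uM ketoconazole. The reaction used 20nM CYP3A4 with 25uM Luciferin-PPXE, 10-min compound preincubation and a 60-min NADPH-supported step at RT.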

Experiment [10] in a line: qHTS Assay for Lipid Storage Modulators (AID 1519; calls by dose curve). Conditions: Drosophila S3 cells, BODIPY lipid droplet/cell ratio, laser cytometry, cells loaded with oleic acid; for activity change, negative = inhibition: at 57.5 µM (top of the series). In outline: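 Cells seeded at 5,000 per well were treated with compounds over a concentration series and loaded with oleic acid (400 uM, as added). Lipid droplet fluorescence (488 nm excitation, 500-530 nm channel) was read by laser-scanning cytometry and normalized to 20 uM Triacsin C.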

The target in experiment [11] is Dual specificity protein kinase CLK4 (Homo sapiens) (UniProt Q9HAZ1). In words: qHTS Assay for Inhibitors of CDC-like Kinase 4 (Kinase-Glo Assay) (AID 1770). Also: nearly all actives have a fitted effect of over 65% in size. Also: potency is read from the fitted curve at half-maximal effect. Conditions: recombinant Clk4, Kinase-Glo ATP depletion luminescence; series mostly up to 66.7 µM. The method, boiled down:
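Substrate mix (RS peptide 100 uM, ATP 1 uM) dispensed, compound pinned in, then Clk4 added to 25 nM final. Incubated 4.5 h at RT; Kinase-Glo reagent added, luminescence read after 5 min.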

For experiment [12] the target is unchanged. Put plainly: qHTS Assay for Inhibitors of CDC-like Kinase 4 (ADP-Glo Assay) (AID 1771). Also: nearly all actives have a fitted effect of over 70% in size. Also: potency is read from the fitted curve at half-maximal effect. The note with it: recombinant CLK4, ADP-Glo luminescence; series mostly up to 80 µM. The method, boiled down: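 Clk4 (25 nM) was incubated 1 hr at room temperature with 100 uM RS repeat peptide and 1 uM ATP in buffer with 2 mM MgCl2, 0.5 mM EGTA, 2.5 mM DTT. ADP formed was quantified by ADP-Glo luminescence.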

The target is the same in experiment [13]. Put plainly: qHTS Assay for Inhibitors of CDC-like Kinase 4 (ADP-FP Assay) (AID 1795). Also: nearly all actives have a fitted effect of over 60% in size. Also: potency is read from the fitted curve at half-maximal effect. The note with it: Transcreener ADP fluorescence polarization; series mostly up to 50 µM. The method, boiled down: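 Clk4 6.25 nM; RS peptide 100 uM; ATP 1 uM; 25 mM Tris pH 7.5, 10 mM MgCl2; 1 h reaction. ADP detected via antibody/orange tracer FP displacement; TG003 positive control.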

For experiment [14], the target named is Ubiquitin carboxyl-terminal hydrolase 1 (Homo sapiens) (UniProt O94782). Put plainly: Inhibitors of USP1/UAF1: Pilot qHTS (AID 504865). Also: nearly all actives have a fitted effect of over 35% in size. Also: potency is read from the fitted curve at half-maximal effect. The note with it: purified USP1/UAF1, Ub-rhodamine cleavage fluorescence; series mostly up to 54.9 µM. The method, boiled down: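 In 50mM HEPES pH 7.8 containing 0.5mM EDTA, 1mM TCEP, 0.1 mg/ml BSA and 0.01% Tween-20, 1nM USP1/UAF1 is exposed to compound for 15 min, then Ub-Rho (150nM final) is added and fluorescence is read over time.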
Chain of Ubiquitin carboxyl-terminal hydrolase 1 (Homo sapiens) (O94782 whole entry, looked up): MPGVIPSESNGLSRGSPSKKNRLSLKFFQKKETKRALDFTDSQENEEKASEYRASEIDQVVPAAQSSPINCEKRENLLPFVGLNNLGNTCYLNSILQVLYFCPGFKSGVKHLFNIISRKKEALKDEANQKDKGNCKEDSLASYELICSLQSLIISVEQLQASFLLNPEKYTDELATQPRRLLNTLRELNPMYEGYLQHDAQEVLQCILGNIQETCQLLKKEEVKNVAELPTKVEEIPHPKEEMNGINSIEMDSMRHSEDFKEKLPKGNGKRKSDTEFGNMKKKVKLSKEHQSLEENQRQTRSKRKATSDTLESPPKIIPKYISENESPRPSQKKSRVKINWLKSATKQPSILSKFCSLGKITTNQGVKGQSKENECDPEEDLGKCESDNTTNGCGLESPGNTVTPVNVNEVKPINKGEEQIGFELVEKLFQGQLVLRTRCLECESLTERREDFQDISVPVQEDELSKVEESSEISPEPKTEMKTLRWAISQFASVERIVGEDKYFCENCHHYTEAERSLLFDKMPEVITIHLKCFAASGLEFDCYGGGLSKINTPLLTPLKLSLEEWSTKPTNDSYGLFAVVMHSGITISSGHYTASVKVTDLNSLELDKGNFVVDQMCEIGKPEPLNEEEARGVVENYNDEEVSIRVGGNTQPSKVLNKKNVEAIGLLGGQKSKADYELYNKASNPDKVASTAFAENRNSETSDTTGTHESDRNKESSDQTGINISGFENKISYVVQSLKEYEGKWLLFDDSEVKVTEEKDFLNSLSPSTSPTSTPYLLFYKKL

Experiment [15] has as its target Cytochrome P450 2C19 (Homo sapiens) (UniProt P33261). Put plainly: qHTS Assay for Inhibitors and Substrates of Cytochrome P450 2C19 (AID 899). Also: nearly all actives have a fitted effect of over 60% in size. Also: potency is read from the fitted curve at half-maximal effect. Conditions: recombinant CYP2C19, luciferin-H EGE luminescence; series mostly up to 57.1 µM. In outline: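 Luminescence readout of luciferin formed from 10uM Luciferin-H EGE (KM level) by 5 nM CYP2C19 in 50mM KPO4. 60 min NADPH-driven reaction at 37C after 10 min compound preincubation; data scaled to 57uM ketoconazole inhibition.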

The nature of experiment [16]: AP1 Signaling Pathway (AID 357; active = well fitted curve in either direction with a large enough effect, not every such curve was filed as active;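 also: ME-180 reporter cells stimulated with EGF at its EC50 level; % is scaled to controls: 0 for no effect and ±100 for the full control effect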). Conditions: ME-180 AP-1-bla reporter, EGF-induced, beta-lactamase ratio, 5 h; at 7.69 µM (top of the series) unless noted. The method, boiled down:
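AP-1-bla ME-180 cells, Opti-MEM + 0.5% dialyzed FBS, plated overnight 37 °C. Cpd titration + EC50 EGF, 5 h 37 °C. CCF4 2.5 h RT; ex 405, em 460/530 ratio → %activity, AC50.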

Experiment [17] is described as follows: qHTS Assay for Identification of Small Molecule Agonists for Hypoxia Response Element Signaling Pathway (AID 914; active = well fitted activation curve with a large enough effect in the signal ratio, with a control signal flat, not every such curve was filed as active; the % refers to the signal ratio; also: % of control where 0% means no effect). Conditions: ME-180 (cervical carcinoma) HRE-bla reporter, beta-lactamase ratio, CoCl2, 17 h; activation: stronger effect = higher value. The method, boiled down: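 A beta-lactamase reporter under hypoxia response element control in ME-180 cells served as the system. Compound titrations plus EC50 CoCl2 ran 17 h at 37 degrees Celsius; AC50 values were fitted from %Activity.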

Setting [18] is: measured here: cell count channel max response.
Where [19] appears, read: measured here: lipid channel max response.

Chain of 3',5'-cyclic-AMP phosphodiesterase 4B (Homo sapiens) (Q07343 whole entry, looked up): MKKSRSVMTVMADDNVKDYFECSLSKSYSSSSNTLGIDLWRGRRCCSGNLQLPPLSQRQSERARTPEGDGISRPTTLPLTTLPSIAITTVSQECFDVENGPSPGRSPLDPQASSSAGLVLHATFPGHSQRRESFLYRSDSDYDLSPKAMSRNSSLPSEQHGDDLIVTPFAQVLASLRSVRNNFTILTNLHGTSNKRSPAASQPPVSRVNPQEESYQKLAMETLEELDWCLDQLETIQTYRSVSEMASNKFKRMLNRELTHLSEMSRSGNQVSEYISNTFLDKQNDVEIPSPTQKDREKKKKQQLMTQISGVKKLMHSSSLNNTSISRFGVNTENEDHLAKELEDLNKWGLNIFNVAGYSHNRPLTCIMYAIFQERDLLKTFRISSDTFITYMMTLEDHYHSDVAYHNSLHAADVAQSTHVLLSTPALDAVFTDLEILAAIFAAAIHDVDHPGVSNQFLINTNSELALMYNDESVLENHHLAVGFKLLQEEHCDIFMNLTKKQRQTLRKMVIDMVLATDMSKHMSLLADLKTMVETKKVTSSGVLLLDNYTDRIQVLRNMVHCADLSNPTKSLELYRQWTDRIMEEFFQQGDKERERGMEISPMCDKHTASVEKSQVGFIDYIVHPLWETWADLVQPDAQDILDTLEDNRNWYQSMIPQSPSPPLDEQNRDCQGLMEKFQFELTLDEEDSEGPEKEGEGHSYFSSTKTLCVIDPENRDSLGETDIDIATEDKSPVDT
Chain of Cytochrome P450 1A2 (Homo sapiens) (P05177 whole entry, looked up): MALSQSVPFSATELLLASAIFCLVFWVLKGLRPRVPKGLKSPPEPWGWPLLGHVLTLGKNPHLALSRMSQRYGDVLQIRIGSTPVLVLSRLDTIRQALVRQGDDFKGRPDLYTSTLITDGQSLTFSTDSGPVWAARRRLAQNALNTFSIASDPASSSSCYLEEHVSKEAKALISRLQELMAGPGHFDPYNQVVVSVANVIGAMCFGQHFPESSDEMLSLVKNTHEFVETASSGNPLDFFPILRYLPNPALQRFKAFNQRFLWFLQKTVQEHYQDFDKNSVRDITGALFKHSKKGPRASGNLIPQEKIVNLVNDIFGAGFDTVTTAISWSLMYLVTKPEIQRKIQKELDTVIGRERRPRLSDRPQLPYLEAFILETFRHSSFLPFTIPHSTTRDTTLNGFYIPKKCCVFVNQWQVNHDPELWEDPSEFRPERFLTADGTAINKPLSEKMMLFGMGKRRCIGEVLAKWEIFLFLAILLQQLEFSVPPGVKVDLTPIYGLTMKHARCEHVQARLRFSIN
Chain of Lysosomal acid glucosylceramidase (Homo sapiens) (P04062 whole entry, looked up): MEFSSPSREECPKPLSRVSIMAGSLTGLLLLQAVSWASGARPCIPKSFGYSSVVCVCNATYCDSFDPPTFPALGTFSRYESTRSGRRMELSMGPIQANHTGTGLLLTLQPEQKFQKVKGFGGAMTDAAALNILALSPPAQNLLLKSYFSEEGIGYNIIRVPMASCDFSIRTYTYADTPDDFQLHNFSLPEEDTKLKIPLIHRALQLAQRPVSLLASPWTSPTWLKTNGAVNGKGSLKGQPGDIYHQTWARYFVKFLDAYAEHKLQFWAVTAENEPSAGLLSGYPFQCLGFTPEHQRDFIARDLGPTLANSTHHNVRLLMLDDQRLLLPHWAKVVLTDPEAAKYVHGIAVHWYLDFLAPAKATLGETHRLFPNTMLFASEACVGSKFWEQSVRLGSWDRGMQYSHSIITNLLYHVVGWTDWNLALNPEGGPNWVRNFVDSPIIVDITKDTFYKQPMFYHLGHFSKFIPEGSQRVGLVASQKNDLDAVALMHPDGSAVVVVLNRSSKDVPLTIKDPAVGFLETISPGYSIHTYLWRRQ
Chain of Dual specificity protein kinase CLK4 (Homo sapiens) (Q9HAZ1 whole entry, looked up): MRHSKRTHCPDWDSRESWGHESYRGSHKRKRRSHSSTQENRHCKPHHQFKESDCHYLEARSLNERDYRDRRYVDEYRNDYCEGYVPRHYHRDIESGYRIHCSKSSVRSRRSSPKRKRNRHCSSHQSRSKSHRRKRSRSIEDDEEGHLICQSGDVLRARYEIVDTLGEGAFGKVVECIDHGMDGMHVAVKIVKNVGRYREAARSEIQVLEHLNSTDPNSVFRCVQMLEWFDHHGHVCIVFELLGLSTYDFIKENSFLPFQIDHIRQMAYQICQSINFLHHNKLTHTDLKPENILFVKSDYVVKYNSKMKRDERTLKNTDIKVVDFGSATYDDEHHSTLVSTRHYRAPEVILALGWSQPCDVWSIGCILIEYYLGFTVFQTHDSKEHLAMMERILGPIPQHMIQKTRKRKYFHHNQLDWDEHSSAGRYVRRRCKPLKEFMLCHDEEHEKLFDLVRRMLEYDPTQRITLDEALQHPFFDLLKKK
Chain of Cytochrome P450 3A4 (Homo sapiens) (P08684 whole entry, looked up): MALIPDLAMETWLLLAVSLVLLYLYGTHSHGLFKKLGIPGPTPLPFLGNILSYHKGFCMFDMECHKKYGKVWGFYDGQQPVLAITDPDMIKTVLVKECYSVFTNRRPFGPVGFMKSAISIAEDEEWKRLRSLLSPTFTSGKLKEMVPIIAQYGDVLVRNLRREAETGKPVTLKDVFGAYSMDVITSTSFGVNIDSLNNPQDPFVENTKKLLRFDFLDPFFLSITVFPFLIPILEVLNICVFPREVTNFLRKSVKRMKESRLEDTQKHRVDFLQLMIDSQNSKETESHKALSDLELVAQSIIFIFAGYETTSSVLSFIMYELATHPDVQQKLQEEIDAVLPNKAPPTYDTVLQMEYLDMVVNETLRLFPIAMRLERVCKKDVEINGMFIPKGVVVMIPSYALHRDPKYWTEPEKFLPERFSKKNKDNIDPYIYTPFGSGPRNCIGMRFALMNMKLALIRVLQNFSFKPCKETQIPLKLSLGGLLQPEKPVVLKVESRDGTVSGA
Chain of Glucocorticoid receptor (Homo sapiens) (P04150 whole entry, looked up, the tested form may be a part): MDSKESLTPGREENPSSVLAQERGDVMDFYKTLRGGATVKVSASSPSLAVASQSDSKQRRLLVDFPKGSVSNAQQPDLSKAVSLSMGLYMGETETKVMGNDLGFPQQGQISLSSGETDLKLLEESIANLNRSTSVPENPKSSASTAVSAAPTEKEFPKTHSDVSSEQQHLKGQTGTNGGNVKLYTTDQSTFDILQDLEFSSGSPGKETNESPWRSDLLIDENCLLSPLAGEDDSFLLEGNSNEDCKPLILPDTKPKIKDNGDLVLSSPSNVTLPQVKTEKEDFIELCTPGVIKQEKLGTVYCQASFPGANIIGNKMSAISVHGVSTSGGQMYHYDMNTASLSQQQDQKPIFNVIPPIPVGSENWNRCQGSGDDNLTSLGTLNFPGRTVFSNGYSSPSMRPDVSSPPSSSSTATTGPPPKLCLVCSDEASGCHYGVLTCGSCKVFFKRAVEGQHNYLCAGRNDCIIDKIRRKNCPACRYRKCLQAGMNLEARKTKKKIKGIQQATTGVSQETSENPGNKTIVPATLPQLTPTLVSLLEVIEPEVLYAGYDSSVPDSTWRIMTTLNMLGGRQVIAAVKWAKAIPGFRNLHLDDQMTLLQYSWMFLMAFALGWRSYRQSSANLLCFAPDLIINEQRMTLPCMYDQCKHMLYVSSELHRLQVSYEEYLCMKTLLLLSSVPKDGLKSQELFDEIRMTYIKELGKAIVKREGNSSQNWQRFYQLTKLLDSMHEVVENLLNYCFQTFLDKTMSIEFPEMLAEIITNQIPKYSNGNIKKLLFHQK
Chain of Cytochrome P450 2C19 (Homo sapiens) (P33261 whole entry, looked up): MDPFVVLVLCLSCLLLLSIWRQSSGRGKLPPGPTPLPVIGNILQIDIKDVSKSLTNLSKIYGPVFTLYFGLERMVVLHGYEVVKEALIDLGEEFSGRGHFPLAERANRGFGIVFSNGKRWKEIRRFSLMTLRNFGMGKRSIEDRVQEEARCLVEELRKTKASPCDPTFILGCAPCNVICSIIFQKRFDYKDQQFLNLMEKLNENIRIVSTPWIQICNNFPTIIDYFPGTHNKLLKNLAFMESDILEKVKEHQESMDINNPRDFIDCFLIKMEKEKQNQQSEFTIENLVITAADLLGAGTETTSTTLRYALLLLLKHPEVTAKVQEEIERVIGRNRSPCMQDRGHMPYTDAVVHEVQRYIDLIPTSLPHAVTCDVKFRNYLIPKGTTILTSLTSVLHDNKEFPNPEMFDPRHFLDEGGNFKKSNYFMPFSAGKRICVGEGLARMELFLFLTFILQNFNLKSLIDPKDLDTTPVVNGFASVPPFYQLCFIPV

With `COc1cccc(Nc2ncc3nc(C)c(=O)n(-c4ccccc4)c3n2)c1`, the Potency in experiment [1] was > 11.4 µM (inactive); in [2], 5.01 µM (active); in experiment [5], > 9.22 µM (inactive); in experiment [6] it was > 46 µM (inactive); in experiment [11], 10 µM (active); in experiment [12] it was 12.6 µM (active). The Potency in experiment [13] was 1.58 µM (active). In addition, the activity change, negative = inhibition in experiment [3] is 11.1% (inactive); in experiment [10], -6.79% (inactive). In addition, in experiment [4], the activity, negative = inhibition was -20.1% (inactive). The Potency entry in experiment [7], in [8], in [9] and in experiment [14] was “inactive” in each case. Besides, the max response was -3.12% in [10] (setting [18]) and -13.9% in experiment [10] (setting [19]).

With `COc1cccc(Nc2ncc3ncc(=O)n(C)c3n2)c1`, the Potency was > 11.4 µM (inactive) in experiment [1]; 1.58 µM (active) in [2]; > 9.22 µM (inactive) in experiment [5]; > 46 µM (inactive) in [6]; 0.891 µM (active) in experiment [11]; 1 µM (active) in experiment [12]. Also, the Potency in [13] was 0.708 µM (active). Also, the results for the activity change, negative = inhibition in [3] and in experiment [10] were 0.44% (inactive) and 4.86% (inactive), respectively. Also, the activity, negative = inhibition in experiment [4] was -17.5% (inactive). Moreover, the Potency result in experiment [8], in experiment [9], in experiment [15] and in [14] was “inactive” throughout. The max response in experiment [10] (setting [18]) came to 11.1%; in experiment [10] (setting [19]), 14.9%.

On to `COc1ccccc1-c1nccc(NCc2ccccc2)n1`, for which the Potency is > 11.4 µM (inactive) in experiment [1]; 2.51 µM (active) in [2]; > 46 µM (inactive) in experiment [5]; > 46 µM (inactive) in experiment [6]; 7.94 µM (active) in [15]; 22.4 µM (active) in [14]. Besides, the activity change, negative = inhibition in experiment [16] is -2.63% (inactive); in [3] it was 1.11% (inactive); in [10] it was 1.38% (inactive). Also, in [4], the activity, negative = inhibition was 1.51% (inactive). For the same molecule, the Potency result in experiment [7], in experiment [9], in experiment [11], in experiment [12] and in experiment [13] was “inactive” throughout. Further, the max response was determined as 3.72% in experiment [10] (setting [18]) and 0.722% in [10] (setting [19]).

`COc1cccc(Cn2c(=O)c(C)nc3cnc(N(C)C)nc32)c1`: the Potency in experiment [1] is > 11.4 µM (inactive); in experiment [5] it was > 9.22 µM (inactive); in experiment [6], > 46 µM (inactive). The activity change, negative = inhibition was -23% (inactive) in experiment [16], 1.59% (inactive) in experiment [3] and -5.5% (inactive) in experiment [10]. Further, the activity, negative = inhibition in experiment [4] is -11.2% (inactive). Further, the Potency result in [8], in experiment [11], in [12], in experiment [13] and in [14] was “inactive” each time. Moreover, the max response in [10] (setting [18]) worked out at 19.8%; in experiment [10] (setting [19]), 12.4%.

On to `COc1cccc(-c2ccc3ncnc(NCCN4CCOCC4)c3c2)c1`, for which the activity change, negative = inhibition in [16] is -12.4% (inactive); in [10], -1.99% (inactive). Further, the activity, negative = inhibition in experiment [4] was -15.6% (inactive). The Potency was > 46 µM (inactive) in experiment [5]; > 46 µM (inactive) in experiment [6]; 1.78 µM (active) in experiment [11]; 1 µM (active) in experiment [12]; 0.631 µM (active) in [13]. For the same molecule, the Potency result in experiment [7] and in experiment [14] was “inactive” in each case. In experiment [17], the activation is -14.8% (inactive). The max response is -14.3% in experiment [10] (setting [18]) and -15.9% in experiment [10] (setting [19]).

With `COCCn1c(=O)c(-c2ccccc2)nc2cnc(N3CCN(C)CC3)nc21`, the Potency in [1] is > 11.4 µM (inactive); in [5] it was > 9.22 µM (inactive); in experiment [6] it was > 46 µM (inactive). Further, the activity change, negative = inhibition in experiment [16] is -12.6% (inactive); in [3], 7.66% (inactive); in experiment [10], 3.96% (inactive). Besides, the activity, negative = inhibition in experiment [4] is -8.44% (inactive). Besides, the Potency entry in experiment [7], in [8], in experiment [11], in experiment [12] and in [14] was “inactive” each time. The max response in experiment [10] (setting [18]) came to 11.4%; in [10] (setting [19]), 16.1%.
